{"source": "paper PMC4336329", "about": "(PLoS ONE, 2015)", "note": "Screen size: about 310,000 compounds; about 14,000 (4.5%) showed an effect of 50% or more. The effect is printed as a negative number. What follows is part of a selection rich in strong results, with near analogues and random picks from the rest.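 Also: peak tail current of the secondary pulse compared with the same well before compound.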", "data": [{"biological_target": "human ether-à-go-go-related gene (hERG) potassium channel (human, UniProt Q12809)", "sequence (Q12809 whole entry, looked up)": "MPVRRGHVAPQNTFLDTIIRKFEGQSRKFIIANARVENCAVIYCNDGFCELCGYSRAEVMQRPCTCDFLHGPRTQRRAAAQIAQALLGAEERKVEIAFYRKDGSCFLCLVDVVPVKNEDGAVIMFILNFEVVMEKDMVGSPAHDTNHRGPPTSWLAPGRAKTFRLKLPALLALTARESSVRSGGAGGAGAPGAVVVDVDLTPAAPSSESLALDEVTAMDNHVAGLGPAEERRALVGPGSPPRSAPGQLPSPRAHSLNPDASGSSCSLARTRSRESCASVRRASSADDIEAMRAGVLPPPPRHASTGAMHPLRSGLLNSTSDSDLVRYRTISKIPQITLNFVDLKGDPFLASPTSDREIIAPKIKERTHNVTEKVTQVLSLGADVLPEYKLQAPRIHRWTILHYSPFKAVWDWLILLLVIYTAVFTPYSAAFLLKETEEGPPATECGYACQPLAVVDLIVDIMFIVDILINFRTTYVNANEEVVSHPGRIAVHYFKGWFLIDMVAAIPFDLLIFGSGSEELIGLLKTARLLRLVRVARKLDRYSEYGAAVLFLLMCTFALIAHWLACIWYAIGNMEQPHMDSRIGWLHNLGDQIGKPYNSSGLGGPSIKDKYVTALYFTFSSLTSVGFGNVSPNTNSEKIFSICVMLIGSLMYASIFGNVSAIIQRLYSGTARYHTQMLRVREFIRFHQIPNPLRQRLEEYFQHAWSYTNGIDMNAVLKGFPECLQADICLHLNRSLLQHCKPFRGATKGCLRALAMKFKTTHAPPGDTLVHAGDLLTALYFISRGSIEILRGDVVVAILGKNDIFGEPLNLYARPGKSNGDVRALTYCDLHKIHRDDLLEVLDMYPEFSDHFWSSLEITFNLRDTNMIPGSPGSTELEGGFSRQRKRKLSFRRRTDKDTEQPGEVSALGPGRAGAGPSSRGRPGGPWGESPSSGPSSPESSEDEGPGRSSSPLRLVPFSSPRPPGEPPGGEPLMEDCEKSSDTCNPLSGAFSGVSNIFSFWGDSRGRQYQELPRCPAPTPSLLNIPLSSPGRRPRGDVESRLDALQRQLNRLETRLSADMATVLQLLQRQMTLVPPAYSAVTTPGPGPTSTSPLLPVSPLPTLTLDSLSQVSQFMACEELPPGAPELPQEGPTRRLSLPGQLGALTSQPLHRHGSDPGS", "assay": "primary screen, population patch clamp on CHO cells stably expressing hERG; higher = less effect of the substance", "units": {"hERG current change (%, negative = inhibition) at 10uM": "%"}, "values": [{"compound": "O=C1N(Cc2cccnc2)C[C@@H]2C[C@@H](c3cccc(C(F)(F)F)c3)N3CCC[C@@]123", "hERG current change (%, negative = inhibition) at 10uM": -10.3}, {"compound": "Cc1cc(O)c(C(C)C)cc1NC(=O)c1cccc(Cl)c1", "hERG current change (%, negative = inhibition) at 10uM": -13.4}, {"compound": "COCCOC(=O)/C(C#N)=C/c1cn(Cc2ccccc2)nc1-c1cccnc1", "hERG current change (%, negative = inhibition) at 10uM": -67.1}, {"compound": "Cc1cccc(N2CCN(C(=O)c3nn(C)c4c3CS(=O)(=O)c3ccccc3-4)CC2)c1C", "hERG current change (%, negative = inhibition) at 10uM": -33.4}, {"compound": "O=C(COn1nnc2ccc(S(=O)(=O)N3CCOCC3)cc21)NCCc1ccccc1", "hERG current change (%, negative = inhibition) at 10uM": -8.87}, {"compound": "O=C(Cn1ccc(NC(=O)OCc2ccccc2)nc1=O)NCCCn1ccnc1", "hERG current change (%, negative = inhibition) at 10uM": 6.72}, {"compound": "Cc1ccc(C2(C)NC(=O)N(CC(=O)Nc3cc(C)on3)C2=O)cc1", "note": "(stereo not drawn)", "hERG current change (%, negative = inhibition) at 10uM": -10.7}, {"compound": "N#Cc1nc(-c2ccco2)oc1N1CCCC1", "hERG current change (%, negative = inhibition) at 10uM": -11.1}, {"compound": "CCCn1c(=NC(C)=O)c(C(=O)OCC)cc2c(=O)n3ccccc3nc21", "hERG current change (%, negative = inhibition) at 10uM": -9.98}, {"compound": "Cc1ccc(CNCC(O)(c2ccccc2)c2ccc(F)cc2)cc1", "note": "(stereo not drawn)", "hERG current change (%, negative = inhibition) at 10uM": -45.6}, {"compound": "CCn1cc(/C=C(\\NC(=O)c2cc(OC)c(OC)c(OC)c2)C(=O)NCCN2CCOCC2)c2ccccc21", "hERG current change (%, negative = inhibition) at 10uM": 10.8}, {"compound": "CCC(=O)c1ccc(OCC(O)CN2CC(C)OC(C)C2)cc1.O=C(O)C(=O)O", "note": "(stereo not drawn)", "hERG current change (%, negative = inhibition) at 10uM": 14}, {"compound": "CC(C)C[C@@H](CO)N(Cc1ccccc1)S(=O)(=O)N(Cc1ccccc1)[C@@H](CO)CC(C)C", "hERG current change (%, negative = inhibition) at 10uM": 7.47}, {"compound": "CCN(CC1CCCO1)C(=O)c1cc(COc2ccc(F)cc2F)on1", "note": "(stereo not drawn)", "hERG current change (%, negative = inhibition) at 10uM": -14.8}, {"compound": "N=c1c(C(=O)NCC2CCCO2)cc2c(=O)n3ccccc3nc2n1Cc1ccc(Cl)cc1", "note": "(stereo not drawn)", "hERG current change (%, negative = inhibition) at 10uM": -77.2}, {"compound": "CCCNC(=O)c1cccc(Cn2nc(C)c(Br)c2C)c1", "hERG current change (%, negative = inhibition) at 10uM": -6.12}, {"compound": "COC(=O)c1ccc(-n2nnnc2SC)cc1", "hERG current change (%, negative = inhibition) at 10uM": 3.46}, {"compound": "Cl.O=C(Nc1ccc(C(=O)OC[C@@H]2CCCN3CCCC[C@H]23)cc1)c1cccc(Br)c1", "hERG current change (%, negative = inhibition) at 10uM": -69.3}, {"compound": "COc1ccc(Nc2cc(C(=O)NCc3ccccn3)c3ccccc3n2)c(OC)c1", "hERG current change (%, negative = inhibition) at 10uM": 8.79}, {"compound": "Fc1cccc(F)c1/C=N/NC(=S)Nc1cccnc1", "hERG current change (%, negative = inhibition) at 10uM": -14.3}, {"compound": "CC(C)NC(=O)c1cc(-c2cccs2)on1", "hERG current change (%, negative = inhibition) at 10uM": -4.89}, {"compound": "O=C(Nc1cc(Cl)ccc1O)C1CC(c2ccccc2O)=NO1", "note": "(stereo not drawn)", "hERG current change (%, negative = inhibition) at 10uM": -5.36}, {"compound": "COc1cc(OC)cc(C(=O)NCc2cc(C)nc3ccccc23)c1", "hERG current change (%, negative = inhibition) at 10uM": -2.16}, {"compound": "O=C(Nc1ccc2c(c1)OCCO2)C1CCN(C(=O)c2ccc([N+](=O)[O-])cc2)CC1", "hERG current change (%, negative = inhibition) at 10uM": -65.6}, {"compound": "O=C1C=C(c2ccc(CO)cc2)C[C@@H](c2ccc3c(c2)OCO3)C1", "hERG current change (%, negative = inhibition) at 10uM": -44.3}, {"compound": "COCCNC(=O)/C(C#N)=C/c1ccc(O)cc1", "hERG current change (%, negative = inhibition) at 10uM": 10.6}, {"compound": "CC(C)CC1NC(=O)N(Cc2nc3ccccc3s2)C1=O", "note": "(stereo not drawn)", "hERG current change (%, negative = inhibition) at 10uM": -32.5}, {"compound": "CCOC(=O)COn1c(=O)c(-c2ccc(Cl)cc2)[n+]([O-])c2ccccc21", "hERG current change (%, negative = inhibition) at 10uM": -4.24}, {"compound": "CN(CC(=O)Nc1ccccc1C(F)(F)F)C(=O)c1ccc(-c2ccc(Cl)cc2)o1", "hERG current change (%, negative = inhibition) at 10uM": -13.7}, {"compound": "COc1ccc2oc(-c3ccccc3)c(C(=O)N3CCOCC3)c2c1", "hERG current change (%, negative = inhibition) at 10uM": -8.44}, {"compound": "Cc1ccc(NC(=O)CSc2nc3ccccc3c(=O)n2CC2CCCO2)cc1", "note": "(stereo not drawn)", "hERG current change (%, negative = inhibition) at 10uM": 0.693}, {"compound": "O=S1(=O)CCO[C@H]2Cc3ccccc3[C@H]2N1Cc1cccc(Cl)c1", "hERG current change (%, negative = inhibition) at 10uM": -28.4}, {"compound": "O=C(O)c1ccc2c(c1)CCC2", "hERG current change (%, negative = inhibition) at 10uM": 9.54}, {"compound": "COc1ccc(-c2csc(NC(=O)c3ccc(C(C)(C)C)cc3)c2C(=O)O)cc1", "hERG current change (%, negative = inhibition) at 10uM": 24.9}, {"compound": "O=S(=O)(c1ccccc1)N1CCN(Cc2ccccc2)CC1", "hERG current change (%, negative = inhibition) at 10uM": 19.3}, {"compound": "O=[N+]([O-])c1cc(CS(=O)(=O)Oc2ccc(Cl)cc2)c(O)c([N+](=O)[O-])c1", "hERG current change (%, negative = inhibition) at 10uM": 15.1}, {"compound": "O=C(NCCN1CCc2ccccc2C1)Nc1ccc([N+](=O)[O-])cc1", "hERG current change (%, negative = inhibition) at 10uM": -70.1}, {"compound": "COc1ccc(CN2CCN(Cc3ccc4cc(F)ccc4n3)CC2CCO)c(C)c1C", "note": "(stereo not drawn)", "hERG current change (%, negative = inhibition) at 10uM": -63.7}, {"compound": "O=S(=O)(NCC(c1cccnc1)N1CCN(c2ccc(F)cc2)CC1)c1ccc(F)cc1", "note": "(stereo not drawn)", "hERG current change (%, negative = inhibition) at 10uM": -69}, {"compound": "Cn1cnc2cc(NCc3ccccc3O)ccc21", "hERG current change (%, negative = inhibition) at 10uM": 6.3}, {"compound": "CCCc1cc(=O)oc2cc(C)cc(OCC(=O)NC3CCN(Cc4ccccc4)CC3)c12", "hERG current change (%, negative = inhibition) at 10uM": -10.3}, {"compound": "O=C(c1cc(-c2ccccc2)nc2ccccc12)N1CCN(C2CCS(=O)(=O)C2)CC1", "note": "(stereo not drawn)", "hERG current change (%, negative = inhibition) at 10uM": -25}]}]}
